Reference: PubChem BioAssay (NCI)
This is part of a sample that, as a whole, favours compounds with a hit. Of some 79,000 tested, about 15% had one in any assay. The source made the active and inactive calls. Cut-off read from the data, not from the text of the source: active = growth inhibition above about 70%; inactive = the rest.

How the values were obtained:
[1] = NCI Yeast Anticancer Drug Screen. Data for the rad52 strain (AID 147);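 note: 0% = growth of vehicle-treated control cultures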; details: S. cerevisiae rad52 mutant growth inhibition, active compounds read high
Procedure, shortened: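 Here a repair-compromised yeast strain receives each compound; its growth is then quantified and normalised to vehicle-only controls.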

[2] = NCI Yeast Anticancer Drug Screen. Data for the wt1 strain (AID 149);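 note: 0% = growth of vehicle-treated wt1 cultures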; details: S. cerevisiae wt1 strain (SPY 50644) growth inhibition, active compounds read high
Procedure, shortened: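 Readout: yeast growth inhibition, normalised to vehicle controls, in the wt1 strain exposed to test compounds.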

[3] = NCI Yeast Anticancer Drug Screen. Data for the rad50EPP+ strain (AID 151);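 note: 0% = growth of vehicle-treated control cultures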; details: S. cerevisiae rad50 mutant strain, active compounds read high
Procedure, shortened: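 Read-out is yeast growth inhibition relative to vehicle; cells used were the rad50EPP+ strain.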

[4] = NCI Yeast Anticancer Drug Screen. Data for the rad50 strain (AID 155);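 note: 0% = growth of vehicle-only cultures of the same strain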; details: S. cerevisiae rad50 strain growth inhibition, active compounds read high
Procedure, shortened: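 Compounds were tested on a yeast strain with an engineered DNA damage repair alteration; the reported value is growth inhibition normalised to vehicle treatment.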

[5] = NCI Yeast Anticancer Drug Screen. Data for the mec2-1 strain (AID 157); details: S. cerevisiae mec2-1 strain, active compounds read high
Procedure, shortened: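 Using mec2-1 yeast: add compound, measure growth, express inhibition versus vehicle-treated cultures.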

[6] = NCI Yeast Anticancer Drug Screen. Data for the rad14 strain (AID 159);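 note: 0% = growth of vehicle-treated control cultures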; details: S. cerevisiae rad14 strain growth inhibition, active compounds read high
Procedure, shortened: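 Compound-treated yeast with a defined DNA-repair lesion; growth inhibition normalised to vehicle-treated cultures.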

[7] = NCI Yeast Anticancer Drug Screen. Data for the sgs1 mgt1 strain (AID 161);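 note: 0% = growth of cultures given vehicle only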; details: S. cerevisiae sgs1 mgt1 strain, active compounds read high
Procedure, shortened: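 Yeast cells carrying a defined DNA-repair defect were exposed to test compounds. Growth inhibition was measured relative to vehicle-treated controls.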

[8] = NCI Yeast Anticancer Drug Screen. Data for the CLN2oe strain (AID 163);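 note: 0% = growth of vehicle-only control cultures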; details: S. cerevisiae CLN2oe strain, active compounds read high
Procedure, shortened: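 Whole-cell yeast growth assay. A strain engineered for altered cell-cycle control received compound, and inhibition relative to vehicle-treated cultures was recorded.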

[9] = NCI Yeast Anticancer Drug Screen. Data for the cln2 rad14 strain (AID 165);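 note: 0% = growth equal to vehicle treated cultures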; details: S. cerevisiae cln2 rad14 strain, active compounds read high
Procedure, shortened: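 Yeast strain cln2 rad14, bearing defects in cell cycle control and DNA repair, serves as the test system; values reflect growth inhibition compared with vehicle.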

[10] = NCI Yeast Anticancer Drug Screen. Data for the bub3 strain (AID 167); details: S. cerevisiae bub3 mutant strain, active compounds read high
Procedure, shortened: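 Growth of a checkpoint-deficient yeast mutant is measured after compound exposure. Values represent inhibition relative to vehicle.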

[11] = NCI Yeast Anticancer Drug Screen. Data for the wt2 strain (AID 169);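 note: 0% = growth of vehicle-treated yeast cultures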; details: S. cerevisiae wt2 strain growth inhibition, active compounds read high
Procedure, shortened: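 Treated yeast vs. vehicle-treated yeast: growth inhibition determined.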

[12] = NCI Yeast Anticancer Drug Screen. Data for the mlh1 strain (AID 171);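 note: 0% = growth of vehicle-treated control cultures of the same strain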; details: S. cerevisiae mlh1 strain growth inhibition, active compounds read high
Procedure, shortened: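 A yeast strain with a defined genetic lesion serves as the test organism. Cultures receive compound or vehicle, and growth is measured.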

[13] = NCI Yeast Anticancer Drug Screen. Data for the sgs1 strain (AID 173);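 note: 0% = growth of vehicle-only control cultures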; details: S. cerevisiae sgs1 mutant, active compounds read high
Procedure, shortened: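 A genetically defined yeast mutant is incubated with the test compound, and its growth is compared to that of the same strain given vehicle.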

[14] = NCI Yeast Anticancer Drug Screen. Data for the mlh1 rad18 strain (AID 175); details: S. cerevisiae mlh1 rad18 strain growth inhibition, active compounds read high
Procedure, shortened: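 Steps: expose repair-defective yeast to compound; measure growth; express inhibition against vehicle-treated controls.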

[15] = NCI Yeast Anticancer Drug Screen. Data for the rad18 strain (AID 177); details: S. cerevisiae rad18 mutant growth inhibition, active compounds read high
Procedure, shortened: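 Measured value is growth inhibition of a yeast strain bearing a DNA repair alteration, referenced to vehicle-treated cells.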

[16] = at 5.0 µM (retest, dose inferred, filed as 0.5)
[17] = at 50.0 µM (retest, dose inferred, filed as 5.0)

Measured: growth inhibition

COC1=CC(=O)C2C(C1=O)C(c1ccc(Cl)cc1)[C@@H]2C (stereo partly specified)
active: [1]; at 11.0 µM 98% | [1]; at 33.0 µM 99% | [1]; at 100.0 µM 99% | [2]; at 11.0 µM 99% | [2]; at 33.0 µM 99% | [2]; at 100.0 µM 99% | [3]; at 11.0 µM 98% | [3]; at 33.0 µM 98% | [3]; at 100.0 µM 98% | [4]; at 11.0 µM 98% | [4]; at 33.0 µM 98% | [4]; [17] 98% | [4]; at 50.0 µM 90.5% | [4]; at 100.0 µM 98% | [5]; at 11.0 µM 99% | [5]; at 33.0 µM 98% | [5]; [17] 99% | [5]; at 50.0 µM 93.8% | [5]; at 100.0 µM 99% | [6]; at 11.0 µM 98% | [6]; at 33.0 µM 99% | [6]; at 100.0 µM 99% | [7]; [17] 98% | [7]; at 50.0 µM 92% | [8]; at 11.0 µM 99% | [8]; at 33.0 µM 99% | [8]; at 100.0 µM 99% | [9]; [17] 98% | [9]; at 50.0 µM 90.5% | [10]; at 11.0 µM 99% | [10]; at 33.0 µM 99% | [10]; [17] 99% | [10]; at 50.0 µM 90.8% | [10]; at 100.0 µM 99% | [11]; at 11.0 µM 94% | [11]; at 33.0 µM 98% | [11]; at 100.0 µM 99% | [12]; at 11.0 µM 98% | [12]; at 33.0 µM 99% | [12]; at 100.0 µM 99% | [13]; at 11.0 µM 99% | [13]; at 33.0 µM 99% | [13]; at 100.0 µM 98% | [14]; [17] 98% | [14]; at 50.0 µM 90.5% | [15]; at 11.0 µM 97% | [15]; at 33.0 µM 99% | [15]; at 100.0 µM 99%
inactive: [1]; at 1.2 µM 12% | [1]; at 3.7 µM 25% | [2]; at 1.2 µM 11% | [2]; at 3.7 µM 23% | [3]; at 1.2 µM 29% | [3]; at 3.7 µM 64% | [4]; at 1.2 µM 2% | [4]; at 3.7 µM 12% | [4]; [16] 4% | [5]; at 1.2 µM 34% | [5]; at 3.7 µM 49% | [5]; [16] -12% | [6]; at 1.2 µM -3% | [6]; at 3.7 µM 12% | [7]; [16] -10% | [8]; at 1.2 µM 19% | [8]; at 3.7 µM 29% | [9]; [16] 30% | [10]; at 1.2 µM 24% | [10]; at 3.7 µM 53% | [10]; [16] 41% | [11]; at 1.2 µM 6% | [11]; at 3.7 µM 22% | [12]; at 1.2 µM 20% | [12]; at 3.7 µM 39% | [13]; at 1.2 µM 33% | [13]; at 3.7 µM 48% | [14]; [16] 23% | [15]; at 1.2 µM 14% | [15]; at 3.7 µM 29%

COC(=O)c1ccc(CCC2=CC(=O)C(Br)=CC2=O)cc1
active: [1]; at 100.0 µM 72% | [3]; at 100.0 µM 88% | [4]; [17] 99% | [5]; [17] 98% | [11]; at 33.0 µM 88% | [11]; at 100.0 µM 98% | [13]; at 100.0 µM 70% | [14]; [17] 99% | [14]; at 50.0 µM 91.8%
inactive: [1]; at 1.2 µM 17% | [1]; at 3.7 µM 35% | [1]; at 11.0 µM 47% | [1]; at 33.0 µM 52% | [2]; at 1.2 µM 4% | [2]; at 3.7 µM 3% | [2]; at 11.0 µM 4% | [2]; at 33.0 µM 12% | [2]; at 100.0 µM 28% | [3]; at 1.2 µM 2% | [3]; at 3.7 µM 37% | [3]; at 11.0 µM 42% | [3]; at 33.0 µM 62% | [4]; at 1.2 µM -3% | [4]; at 3.7 µM 14% | [4]; [16] 12% | [4]; at 11.0 µM 15% | [4]; at 33.0 µM 18% | [4]; at 50.0 µM 61.1% | [4]; at 100.0 µM 34% | [5]; at 1.2 µM -7% | [5]; at 3.7 µM -15% | [5]; [16] 44% | [5]; at 11.0 µM -12% | [5]; at 33.0 µM -12% | [5]; at 50.0 µM 68.2% | [5]; at 100.0 µM 19% | [6]; at 1.2 µM -6% | [6]; at 3.7 µM 1% | [6]; at 11.0 µM 5% | [6]; at 33.0 µM 8% | [6]; at 100.0 µM 54% | [7]; [16] 10% | [7]; [17] 0% | [7]; at 50.0 µM 20.3% | [8]; at 1.2 µM -11% | [8]; at 3.7 µM -5% | [8]; at 11.0 µM 10% | [8]; at 33.0 µM 7% | [8]; at 100.0 µM 35% | [9]; [16] 4% | [9]; [17] 14% | [9]; at 50.0 µM 38.7% | [10]; at 1.2 µM -20% | [10]; at 3.7 µM -11% | [10]; [16] 8% | [10]; at 11.0 µM -9% | [10]; at 33.0 µM -5% | [10]; [17] 6% | [10]; at 50.0 µM 23.1% | [10]; at 100.0 µM 29% | [11]; at 1.2 µM -12% | [11]; at 3.7 µM 7% | [11]; at 11.0 µM 39% | [12]; at 1.2 µM 0% | [12]; at 3.7 µM -4% | [12]; at 11.0 µM -5% | [12]; at 33.0 µM 5% | [12]; at 100.0 µM 56% | [13]; at 1.2 µM 8% | [13]; at 3.7 µM 26% | [13]; at 11.0 µM 34% | [13]; at 33.0 µM 35% | [14]; [16] 27% | [15]; at 1.2 µM -25% | [15]; at 3.7 µM -8% | [15]; at 11.0 µM -8% | [15]; at 33.0 µM -25% | [15]; at 100.0 µM 40%
